Experiment [1] has as its target Lysosomal acid glucosylceramidase (Homo sapiens) (UniProt P04062). As to the kind of experiment: Glucocerebrosidase-p2 (AID 348; in the data active = potency below about 10 µM; note: potency is the fitted concentration of half-maximal effect). As to conditions: purified GBA, blue fluorogenic substrate, 40 min. In a few lines:
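Compounds titrated from 0.6 nM upwards against 0.2 nM enzyme in pH 5.9 citric acid/KH2PO4, taurocholate, tween-20; blue fluorogenic substrate 80 uM, 40 min room temperature, stopped and read Ex 365/Em 440 for AC50.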

A short description of experiment [2]: AP1 Signaling Pathway (AID 357). Note: % is set by controls: 0 for no effect and ±100 for the full control effect. The note with it: ME-180 AP-1-bla reporter, EGF-induced, beta-lactamase ratio, 5 h; at 7.69 µM (top of the series) unless noted. A digest of the protocol: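 In this screen, ME-180 cells in Opti-MEM with 0.5% dialyzed FBS received EC50 EGF and compound titrations for 5 h. AP-1 reporter beta-lactamase was detected via CCF4 ratio, giving AC50 for positive and negative modulators.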

Experiment [3] has as its target Cytochrome P450 1A2 (Homo sapiens) (UniProt P05177). Description: p450-cyp1a2 (AID 410; calls by dose curve; note: potency is the fitted concentration of half-maximal effect;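 for activity change, negative = inhibition: -100% = full effect of reference inhibitor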). As to conditions: recombinant CYP1A2, luciferin-ME demethylation, luminescence; series mostly up to 11.4 µM. In a few lines: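 20nM CYP1A2 with 100uM Luciferin-ME (at Km) in 100mM KPO4; compound preincubated 10 min, NADPH regeneration added, 60 min at room temperature. Luciferin quantified by luminescence after detection reagent; normalized to 57 uM furafylline.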

The target of experiment [4] is Glucocorticoid receptor (Homo sapiens) (UniProt P04150). Description: GR-GFP Redistribution (AID 450;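 active = compounds whose dose series gives a full or clear partial fitted curve of increased nuclear translocation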; note: potency is the fitted concentration of half-maximal effect). The note with it: U2OS GR-GFP nuclear translocation, laser cytometry, 2 h.
Chain of Glucocorticoid receptor (Homo sapiens) (P04150 whole entry, looked up, the tested form may be a part): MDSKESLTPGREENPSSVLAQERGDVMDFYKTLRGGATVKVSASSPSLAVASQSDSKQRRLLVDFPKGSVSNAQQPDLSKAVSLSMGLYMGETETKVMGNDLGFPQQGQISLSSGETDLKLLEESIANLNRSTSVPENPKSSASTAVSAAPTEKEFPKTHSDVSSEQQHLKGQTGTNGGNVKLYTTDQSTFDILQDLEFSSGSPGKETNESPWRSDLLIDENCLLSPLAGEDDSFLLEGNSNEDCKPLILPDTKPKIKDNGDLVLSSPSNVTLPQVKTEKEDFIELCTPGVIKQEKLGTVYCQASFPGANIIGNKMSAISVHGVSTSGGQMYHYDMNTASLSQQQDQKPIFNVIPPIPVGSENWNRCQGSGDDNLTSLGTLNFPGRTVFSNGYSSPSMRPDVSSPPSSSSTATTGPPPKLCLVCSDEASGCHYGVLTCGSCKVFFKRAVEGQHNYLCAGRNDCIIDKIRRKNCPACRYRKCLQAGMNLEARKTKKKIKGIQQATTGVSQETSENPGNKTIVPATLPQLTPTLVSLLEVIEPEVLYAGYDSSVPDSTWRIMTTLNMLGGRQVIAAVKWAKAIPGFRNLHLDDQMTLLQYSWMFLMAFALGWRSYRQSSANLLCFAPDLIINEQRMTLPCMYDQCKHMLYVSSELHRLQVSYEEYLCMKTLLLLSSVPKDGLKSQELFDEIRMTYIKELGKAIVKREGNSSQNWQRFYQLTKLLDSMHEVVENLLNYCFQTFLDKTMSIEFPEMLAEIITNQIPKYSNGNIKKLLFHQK
Experiment [5] has the same target. Description: GR-EFC Redistribution (AID 451; calls by dose curve; note: potency is the fitted concentration of half-maximal effect). As to conditions: CHO-K1 GR-EFC translocation, beta-gal luminescence, 2 h. In a few lines: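 CHO-K1 cells stably expressing nuclear-localized β-gal enzyme acceptor and GR fused C-terminally to the enzyme donor fragment; ligand-driven nuclear translocation restores β-gal by complementation. Compounds titrated up to 46 uM final, 2 h at 37 °C; luminescence read.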

Experiment [6] has as its target Mitogen-activated protein kinase 10 (Mus musculus) (UniProt Q61831). Description: JNK3 AlphaScreen Assay (AID 530).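 Note: kinase came from lysate of stimulated human HepG2 cells; signal reports phosphorylation of biotinylated GST-cJun 1-79 at Ser73 with 10 µM ATP; % is set by controls: 0 for no effect and ±100 for the full control effect.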 The note with it: JNK3 lysate, c-Jun phosphorylation; series mostly up to 11.4 µM. In a few lines: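 Inhibitors reduce antibody binding to phosphorylated biotin-cJun, lowering AlphaScreen luminescence. Lysates from HepG2 cells pre-activated by IL-1beta plus TNF-alpha supplied JNK3; compounds were titrated.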

Experiment [7] concerns the target 3',5'-cyclic-AMP phosphodiesterase 4B (Homo sapiens) (UniProt Q07343). As to the kind of experiment: qHTS Assay for Inhibitors of PDE-IV (AID 607; active = well fitted activation curve with a large enough effect in the main read-out, with a control signal flat, not every such curve was filed as active; note: % of control where 0% means no effect). The note with it: HEK293 ACTOne CNG channel cells, membrane potential fluorescence; series mostly up to 22.9 µM. In a few lines:
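ACTOne HEK293 cells carry a modified cAMP-gated CNG channel and express endogenous PDE4; plated 1000 cells/well, compounds up to 22.9 uM final. Membrane-potential dye fluorescence (ex 535/em 590) was read; parental cells received 10 uM forskolin + 100 uM RO 20-1724.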

In experiment [8] the target is Cytochrome P450 2C9 (Homo sapiens) (UniProt P11712). Description: qHTS Assay for Inhibitors and Substrates of Cytochrome P450 2C9 (AID 883; active = well fitted curve in the direction sought with a large enough effect; an effect the other way counts as inactive or inconclusive; note: potency is the fitted concentration of half-maximal effect; nearly all actives have a fitted effect of over 60% in size). The note with it: recombinant CYP2C9, luciferin-H luminescence, 60 min; series mostly up to 11.4 µM. A digest of the protocol: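 A luminogenic readout tracked human CYP2C9 (10nM) converting deoxyluciferin (100uM, at KM) in 25mM KPO4 during 60 min at 37C with regenerated NADPH. Values normalized to 57uM sulphaphenazole as complete inhibition.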
Chain of Cytochrome P450 2C9 (Homo sapiens) (P11712 whole entry, looked up): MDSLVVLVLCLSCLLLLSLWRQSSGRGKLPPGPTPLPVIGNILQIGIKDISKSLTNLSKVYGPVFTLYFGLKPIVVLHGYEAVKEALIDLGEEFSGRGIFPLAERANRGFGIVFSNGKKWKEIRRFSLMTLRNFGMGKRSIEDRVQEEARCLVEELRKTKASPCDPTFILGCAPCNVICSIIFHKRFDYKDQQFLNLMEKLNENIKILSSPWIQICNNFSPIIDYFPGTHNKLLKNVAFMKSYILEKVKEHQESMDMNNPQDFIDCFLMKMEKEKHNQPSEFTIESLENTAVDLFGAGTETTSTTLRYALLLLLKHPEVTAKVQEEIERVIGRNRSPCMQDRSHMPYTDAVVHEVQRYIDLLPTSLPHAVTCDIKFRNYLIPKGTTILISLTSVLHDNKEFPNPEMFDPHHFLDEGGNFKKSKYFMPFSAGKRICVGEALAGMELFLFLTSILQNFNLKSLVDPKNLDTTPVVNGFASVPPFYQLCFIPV

The target in experiment [9] is Cytochrome P450 3A4 (Homo sapiens) (UniProt P08684). As to the kind of experiment: qHTS Assay for Activators of Cytochrome P450 3A4 (AID 885; active = well fitted curve in the direction sought with a large enough effect; an effect the other way counts as inactive or inconclusive; note: nearly all actives have a fitted effect of over 65% in size). The note with it: recombinant CYP3A4, Luciferin-PPXE luminescence, 60 min; series mostly up to 11.4 µM. A digest of the protocol: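 20nM CYP3A4 + 25uM Luciferin-PPXE (=KM), 200mM KPO4; cpd 10 min RT; NADPH regen, 60 min RT; stop w/ detection buffer, 20 min; luminescence. Normalized to 57 uM ketoconazole.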
Chain of Cytochrome P450 3A4 (Homo sapiens) (P08684 whole entry, looked up): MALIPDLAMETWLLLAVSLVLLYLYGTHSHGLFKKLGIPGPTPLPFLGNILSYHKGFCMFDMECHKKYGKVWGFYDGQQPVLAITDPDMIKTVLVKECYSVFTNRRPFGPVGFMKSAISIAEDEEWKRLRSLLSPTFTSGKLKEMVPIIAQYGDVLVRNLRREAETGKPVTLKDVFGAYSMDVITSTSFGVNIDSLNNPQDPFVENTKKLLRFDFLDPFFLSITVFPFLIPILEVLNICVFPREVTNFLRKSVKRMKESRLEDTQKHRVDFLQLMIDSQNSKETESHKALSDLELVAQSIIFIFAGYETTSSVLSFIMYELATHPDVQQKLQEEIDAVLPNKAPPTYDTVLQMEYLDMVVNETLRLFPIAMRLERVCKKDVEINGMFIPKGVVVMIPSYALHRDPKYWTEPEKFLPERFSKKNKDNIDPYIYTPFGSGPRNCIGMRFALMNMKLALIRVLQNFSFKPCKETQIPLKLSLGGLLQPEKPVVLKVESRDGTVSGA
(In general: Quantitative high-throughput screening tests each substance at several concentrations.)

Experiment [10] has as its target Cytochrome P450 2C19 (Homo sapiens) (UniProt P33261). As to the kind of experiment: qHTS Assay for Inhibitors and Substrates of Cytochrome P450 2C19 (AID 899; active = well fitted curve in the direction sought with a large enough effect; an effect the other way counts as inactive or inconclusive; note: potency is the fitted concentration of half-maximal effect; nearly all actives have a fitted effect of over 60% in size). As to conditions: recombinant CYP2C19, luciferin-H EGE luminescence; series mostly up to 11.4 µM. A digest of the protocol:
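NADPH-dependent conversion of Luciferin-H EGE (10uM, at KM) by 5nM enzyme in 50mM KPO4, 60 min at 37C following 10 min compound preincubation. Stopped with luciferin detection buffer; luminescence read after 20 min.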

Experiment [11] is described as follows: qHTS Assay for Identification of Small Molecule Agonists for Hypoxia Response Element Signaling Pathway (AID 914; active = well fitted activation curve with a large enough effect in the signal ratio, with a control signal flat, not every such curve was filed as active; the % refers to the signal ratio; note: % of control where 0% means no effect). As to conditions: ME-180 HRE-bla reporter, beta-lactamase ratio, CoCl2, 17 h; activation: active compounds read high. A digest of the protocol:
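HRE-bla ME-180 cells with beta-lactamase reporter under hypoxia response element, compounds with EC50 CoCl2 for 17 hours at 37 C. CCF4 substrate, 460nm/530nm emission ratio gave %Activity; AC50 from titration series.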

The nature of experiment [12]: Stat Signaling Pathway (AID 446).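 Note: ME-180 cervical cancer cells given 40 pM IL-6 alongside compound; SIE-controlled beta-lactamase reporter measured as 460/530 nm FRET emission ratio; % is set by controls: 0 for no effect and ±100 for the full control effect.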 The note with it: ME-180 (cervical carcinoma) SIE beta-lactamase reporter, IL-6 stimulated, 5 h; at 7.69 µM (top of the series) unless noted. In a few lines:
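ME-180 SIE-bla cells; overnight plating; cpd + IL-6 40 pM, 5 h, 37 C; LiveBLAzer 2.5 h RT; 460/530 nm emission ratio. Normalized to 300 pM IL-6 and 125 nM JAK inhibitor controls.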

The target of experiment [13] is Cytochrome P450 3A4 (Homo sapiens) (UniProt P08684). As to the kind of experiment: qHTS Assay for Inhibitors and Substrates of Cytochrome P450 3A4 (AID 884; active = well fitted curve in the direction sought with a large enough effect; an effect the other way counts as inactive or inconclusive; note: potency is the fitted concentration of half-maximal effect; nearly all actives have a fitted effect of over 50% in size). The note with it: recombinant CYP3A4, Luciferin-PPXE luminescence; series mostly up to 57.1 µM. In a few lines:
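20 nM human CYP3A4 with 25 uM Luciferin-PPXE (at KM) in 200 mM KPO4, preincubated 10 min with compound; NADPH regeneration started a 60 min RT reaction. Luciferin detected by luminescence, normalized to 57 uM ketoconazole as full inhibition.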

Experiment [14] in a line: NFAT Signaling Pathway (AID 444).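 Note: carbachol stimulus at about its EC50 of 1 µM final; % is set by controls: 0 for no effect and ±100 for the full control effect.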 The note with it: Jurkat NFAT-bla M1, carbachol, beta-lactamase ratio, 5 h; at 7.69 µM (top of the series) unless noted. A digest of the protocol: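 Jurkat cells carrying an NFAT-driven β-lactamase reporter and co-transfected muscarinic M1 receptor were treated with compound plus carbachol (1 uM final, an EC50 level) for 5 h at 37 °C. CCF4 loading followed for 1 h at RT; 460/530 nm ratio gave %activity.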

Unmarked numbers belong to inactive results. Records with an inconclusive call do not appear. Activity calls are given as the source filed them. Unless noted, calls come from the whole dose curve; as a rule, active = well fitted curve in either direction with a large enough effect (not every such curve was filed as active); inconclusive = small, poorly fitted or top-dose-only effect, or another doubt; inactive = flat fitted curve, though single readings scatter. A value given as a limit tells only on which side of the number the result lay.

Chain of 3',5'-cyclic-AMP phosphodiesterase 4B (Homo sapiens) (Q07343 whole entry, looked up): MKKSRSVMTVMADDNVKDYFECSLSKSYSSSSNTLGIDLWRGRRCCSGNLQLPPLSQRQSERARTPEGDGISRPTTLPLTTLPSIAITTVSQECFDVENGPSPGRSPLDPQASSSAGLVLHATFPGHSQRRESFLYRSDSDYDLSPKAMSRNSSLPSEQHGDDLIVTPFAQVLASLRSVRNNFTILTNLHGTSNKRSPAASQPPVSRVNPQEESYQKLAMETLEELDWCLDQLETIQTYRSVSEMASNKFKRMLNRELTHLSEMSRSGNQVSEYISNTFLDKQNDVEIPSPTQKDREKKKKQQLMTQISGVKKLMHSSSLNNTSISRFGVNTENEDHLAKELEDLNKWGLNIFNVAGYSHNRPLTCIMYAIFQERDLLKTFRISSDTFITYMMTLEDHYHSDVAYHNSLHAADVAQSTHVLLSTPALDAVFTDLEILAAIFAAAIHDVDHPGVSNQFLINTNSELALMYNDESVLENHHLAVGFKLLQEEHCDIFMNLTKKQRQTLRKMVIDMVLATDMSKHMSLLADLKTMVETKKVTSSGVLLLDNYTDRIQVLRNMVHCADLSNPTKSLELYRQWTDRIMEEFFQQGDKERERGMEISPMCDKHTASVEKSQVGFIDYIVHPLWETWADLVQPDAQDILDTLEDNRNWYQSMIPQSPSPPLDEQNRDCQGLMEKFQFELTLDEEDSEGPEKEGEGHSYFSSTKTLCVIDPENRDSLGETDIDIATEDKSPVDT
Chain of Cytochrome P450 1A2 (Homo sapiens) (P05177 whole entry, looked up): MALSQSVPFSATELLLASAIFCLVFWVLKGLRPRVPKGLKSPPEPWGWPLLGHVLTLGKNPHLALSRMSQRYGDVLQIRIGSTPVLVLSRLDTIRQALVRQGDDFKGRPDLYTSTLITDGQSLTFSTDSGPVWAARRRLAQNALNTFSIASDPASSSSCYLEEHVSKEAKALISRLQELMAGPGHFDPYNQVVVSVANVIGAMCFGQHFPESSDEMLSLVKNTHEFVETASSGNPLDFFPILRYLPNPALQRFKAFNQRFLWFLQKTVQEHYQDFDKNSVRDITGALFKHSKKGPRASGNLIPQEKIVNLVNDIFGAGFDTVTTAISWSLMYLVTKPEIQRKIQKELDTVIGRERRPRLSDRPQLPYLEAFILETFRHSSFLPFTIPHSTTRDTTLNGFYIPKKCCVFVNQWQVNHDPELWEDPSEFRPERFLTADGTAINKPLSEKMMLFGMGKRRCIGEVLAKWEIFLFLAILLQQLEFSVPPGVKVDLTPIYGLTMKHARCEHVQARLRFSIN
Chain of Lysosomal acid glucosylceramidase (Homo sapiens) (P04062 whole entry, looked up): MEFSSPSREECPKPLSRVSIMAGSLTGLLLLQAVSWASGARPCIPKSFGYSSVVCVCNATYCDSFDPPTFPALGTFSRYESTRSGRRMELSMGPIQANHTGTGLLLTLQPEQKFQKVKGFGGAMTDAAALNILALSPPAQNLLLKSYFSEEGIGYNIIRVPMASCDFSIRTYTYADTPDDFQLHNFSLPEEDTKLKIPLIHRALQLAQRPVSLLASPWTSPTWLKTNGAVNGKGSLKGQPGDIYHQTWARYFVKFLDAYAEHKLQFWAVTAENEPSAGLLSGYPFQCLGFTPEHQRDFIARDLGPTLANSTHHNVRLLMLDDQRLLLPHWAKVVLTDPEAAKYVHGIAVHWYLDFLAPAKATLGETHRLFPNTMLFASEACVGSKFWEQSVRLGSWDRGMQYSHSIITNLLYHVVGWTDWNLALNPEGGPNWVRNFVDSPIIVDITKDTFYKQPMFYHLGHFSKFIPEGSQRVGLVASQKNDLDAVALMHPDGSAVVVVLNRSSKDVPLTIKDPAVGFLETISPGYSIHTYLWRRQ
Chain of Cytochrome P450 2C19 (Homo sapiens) (P33261 whole entry, looked up): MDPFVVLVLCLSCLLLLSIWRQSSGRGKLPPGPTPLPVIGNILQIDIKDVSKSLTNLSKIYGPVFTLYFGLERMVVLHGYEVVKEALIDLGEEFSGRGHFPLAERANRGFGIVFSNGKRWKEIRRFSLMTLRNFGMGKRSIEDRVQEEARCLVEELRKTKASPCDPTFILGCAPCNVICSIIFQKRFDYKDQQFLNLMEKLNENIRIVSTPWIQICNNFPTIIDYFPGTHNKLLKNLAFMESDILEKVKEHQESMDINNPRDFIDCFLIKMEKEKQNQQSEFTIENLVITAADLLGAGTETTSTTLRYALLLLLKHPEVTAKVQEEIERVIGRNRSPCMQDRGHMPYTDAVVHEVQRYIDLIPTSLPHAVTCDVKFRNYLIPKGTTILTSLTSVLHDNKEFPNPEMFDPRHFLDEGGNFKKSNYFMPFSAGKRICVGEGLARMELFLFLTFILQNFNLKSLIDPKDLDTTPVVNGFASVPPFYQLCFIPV

On to `COc1ccc2ccccc2c1/C=C\C(=O)c1ccccc1`, for which the Potency was above 11.4 µM in experiment [1]; 3.16 µM (active) in experiment [3]; above 46 µM in [4]; above 9.22 µM in experiment [5]; 1.26 µM (active) in [8]; 0.316 µM (active) in [10]. For the same compound, the activity change, negative = inhibition in experiment [2] is -15.4%. Also, the Potency entry in [6], in experiment [7] and in [9] was “inactive” in each case. Further, in experiment [11], the activation was 22.5%.

Consider `O=C(c1cc(C(F)(F)F)cc(C(F)(F)F)c1)N1CCC[C@@]2(CCN(Cc3ccccc3)C2)C1`, for which the Potency in [1] is above 11.4 µM; in [3], 25.1 µM (active); in experiment [5], above 46 µM; in [13], 5.01 µM (active). Also, the activity change, negative = inhibition in experiment [2] was 2.92%. The activity, negative = inhibition in experiment [12] was 7.65%. Moreover, the Potency result in experiment [6], in experiment [7] and in experiment [9] was “inactive” throughout.

Consider `O[C@H](C[C@@H]1CCCCN1)c1ccc2c(c1)oc1ccccc12`, for which the Potency in [1] was above 11.4 µM; in experiment [4], above 46 µM; in experiment [5] it was above 9.22 µM. For the same compound, the values for the activity change, negative = inhibition in experiment [2] and in experiment [3] were 6.24% and -10.4% [at 2.29 µM], respectively. For the same compound, in [12], the activity, negative = inhibition was 4%. In addition, in experiment [7], the Potency result is “inactive”. For the same compound, the activation in [11] was -0.884%.

As for `OC[C@@H]1O[C@@H](n2cnc3c(SCc4ccccc4)ncnc32)[C@@H](O)[C@H]1O`, the Potency in experiment [1] was above 11.4 µM; in experiment [4], above 46 µM; in experiment [5], above 9.22 µM. The activity change, negative = inhibition in experiment [2] is 3.13%; in experiment [3], -17.2% [at 2.29 µM]. Besides, the Potency entry in experiment [6] and in experiment [7] was “inactive” each time.

`CSc1cccc(NC(=O)OC2CCCCCCCCCCC2)c1`: the Potency in [1] was above 11.4 µM; in [3], 5.01 µM (active); in experiment [4], above 46 µM; in [5], above 9.22 µM. Further, the activity change, negative = inhibition in experiment [2] is 8.21%. Moreover, the Potency entry in experiment [6], in experiment [7] and in experiment [9] was “inactive” throughout.

Take `COc1ccc(-c2nc3cnc(OC)nc3n(Cc3cccs3)c2=O)cc1`: the values for the Potency in experiment [1], in [4] and in experiment [5] were above 11.4 µM, above 9.22 µM and above 46 µM, respectively. Moreover, the values for the activity change, negative = inhibition in experiment [2] and in experiment [14] were 20.7% and 8.9%, respectively. Moreover, the activity, negative = inhibition in experiment [12] is 14.3%. The Potency result in experiment [6] is “inactive”.

Consider `CN(C)S(=O)(=O)c1ccc(Nc2ccc(O)c3c2C(=O)c2c([N+](=O)[O-])ccc(O)c2C3=O)cc1`, for which the Potency in experiment [1] was above 11.4 µM; in [3], 0.126 µM (active); in experiment [4], above 46 µM; in experiment [5], above 9.22 µM. For the same compound, the activity change, negative = inhibition in experiment [2] is -13.4%. Also, the activity, negative = inhibition in experiment [12] was 23.6%. In addition, the Potency entry in experiment [7] and in [9] was “inactive” throughout.

Turning to `O=C(O)[C@H]1CCCC[C@@H]1C(=O)Nc1nc2ccccc2[nH]1`, the results for the Potency in [1], in experiment [4] and in experiment [5] were above 11.4 µM, above 46 µM and above 9.22 µM, respectively. Also, the activity change, negative = inhibition was 1.58% in experiment [2] and 9.82% in [14]. In addition, in experiment [12], the activity, negative = inhibition was 2.07%. In addition, in experiment [6], the Potency entry is “inactive”.

With `O=C(NC1(C(=O)O)CCCC1)c1ccccc1`, the results for the Potency in experiment [1], in experiment [4] and in experiment [5] were above 11.4 µM, above 46 µM and above 9.22 µM, respectively. Further, the activity change, negative = inhibition is -4.54% in experiment [2] and 12% in experiment [14]. The activity, negative = inhibition in [12] was 6.79%. Also, the Potency entry in experiment [6] and in experiment [7] was “inactive” each time.

As for `CC(C)(SCc1ccccc1)[C@H](N)C(=O)O`, the Potency in experiment [1] was above 11.4 µM; in [4], above 46 µM; in experiment [5], above 9.22 µM. The activity change, negative = inhibition in [2] was 0.115%; in experiment [14], 12.4%. The activity, negative = inhibition in [12] is 5.95%. In addition, the Potency entry in experiment [6] is “inactive”.
